Results from PubChem BioAssay (Tox21).
Calls of active or inactive are those of the source. Entries that show only a call come without a potency. Unless noted, calls follow the shape of the dose curve; as a rule, active = well fitted curve in the direction sought with a large enough effect in the repeat runs; inconclusive = weak or mixed curves; inactive = no such curve, though single readings can be large; an effect the other way counts as inactive or inconclusive.

Experiments:
[1] = qHTS assay for small molecule disruptors of the mitochondrial membrane potential (AID 720635)
Method in brief: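 HepG2 cells exposed to compound 1 hr at 37C, then Mito-MPS dye 30 min. Ratio read of aggregate (540/590 nm) versus monomer (490/535 nm) fluorescence.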

[2] = qHTS assay to test for compound auto fluorescence at 535 nm (green) in HEK293 cells (AID 720680)
[3] = qHTS assay to test for compound auto fluorescence at 590 nm (red) in HepG2 cell free culture (AID 720684)
Method in brief: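 Compound was pinned into wells holding MEM with 10% FBS and no cells, and red fluorescence was read at Ex/Em 540/590 nm. Signal is expressed as auto fluorescence equivalency relative to Rose Bengal sodium.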

[4] = qHTS assay to test for compound auto fluorescence at 460 nm (blue) in HepG2 cell free culture (AID 720685)
Method in brief: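 Compound (23 nL) or DMSO pinned into cell-free MEM with 10% FBS; blue fluorescence read at 405/460 nm excitation/emission, expressed as auto-fluorescence equivalency to triamterene.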

[5] = target: Glucocorticoid receptor (Homo sapiens) (UniProt P04150); test: qHTS assay to identify small molecule agonists of the glucocorticoid receptor (GR) signaling pathway (AID 720691; active = well fitted activation curve with a large enough effect in the signal ratio in the repeat runs, not every such curve was filed as active; inconclusive = weak or mixed curves, or effect the other way; inactive = no such curve, though single readings can be large or run the other way; the % refers to the signal ratio)
Sequence of Glucocorticoid receptor (Homo sapiens) (P04150 whole entry, looked up): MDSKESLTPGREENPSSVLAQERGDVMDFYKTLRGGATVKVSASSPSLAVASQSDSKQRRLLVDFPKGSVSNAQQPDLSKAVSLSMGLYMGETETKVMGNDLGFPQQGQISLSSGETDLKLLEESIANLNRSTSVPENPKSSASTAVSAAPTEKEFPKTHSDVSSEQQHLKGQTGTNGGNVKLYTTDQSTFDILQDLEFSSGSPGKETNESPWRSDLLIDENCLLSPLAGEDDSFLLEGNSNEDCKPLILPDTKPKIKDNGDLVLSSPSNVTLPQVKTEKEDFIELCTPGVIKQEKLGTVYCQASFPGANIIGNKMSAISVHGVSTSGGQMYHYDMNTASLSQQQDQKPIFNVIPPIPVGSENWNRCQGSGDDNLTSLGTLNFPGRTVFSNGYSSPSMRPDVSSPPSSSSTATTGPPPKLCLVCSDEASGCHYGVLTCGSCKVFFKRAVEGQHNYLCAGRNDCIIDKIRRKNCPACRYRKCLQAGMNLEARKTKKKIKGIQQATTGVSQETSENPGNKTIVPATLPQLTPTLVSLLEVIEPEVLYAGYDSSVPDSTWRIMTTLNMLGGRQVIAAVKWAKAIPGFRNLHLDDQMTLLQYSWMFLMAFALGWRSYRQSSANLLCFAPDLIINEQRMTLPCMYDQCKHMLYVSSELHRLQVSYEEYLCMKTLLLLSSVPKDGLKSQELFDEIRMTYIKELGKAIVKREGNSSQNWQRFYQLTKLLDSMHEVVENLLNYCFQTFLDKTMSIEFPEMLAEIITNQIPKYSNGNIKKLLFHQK
Method in brief: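 GR-bla HeLa cells (beta-lactamase reporter under glucocorticoid response element) were plated 4 h at 37 C/5% CO2, given compounds in DMSO, and incubated 18 h at 37 C. LiveBLAzer B/G FRET substrate was added for 2 h at room temperature, then fluorescence intensity read.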

[6] = qHTS assay for identifying genotoxic compounds that show differential cytotoxicity against isogenic chicken DT40 cell lines with known DNA damage response pathways - wild type cell line (AID 743012); also: nearly all actives have a fitted effect of over 60% in size; also: potency is read from the fitted curve at half-maximal effect
Method in brief: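 Parental DNA repair-proficient DT40 cells, 300 per well, were pre-incubated ~0.5 h at 37 C/5% CO2, pin-dosed with compounds in DMSO, then incubated 40 h. Viability was read as CellTiter-Glo luminescence after 30 min at room temperature.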

[7] = qHTS assay to identify small molecule antagonists of the thyroid receptor (TR) signaling pathway - cell viability counter screen (AID 743064); also: nearly all actives have a fitted effect of over 50% in size
Method in brief: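 GH3.TRE-Luc rat pituitary cells dosed after 4 hr plating, co-stimulated with T3 at 1 nM final, incubated 23.5 h at 37 C. Viability measured in the same wells by CellTiter-Fluor fluorescence after 30 min further at 37 C.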

[8] = qHTS assay to identify small molecule antagonists of the thyroid receptor (TR) signaling pathway (AID 743065); also: series mostly up to about 70 µM; nearly all actives have a fitted effect of over 55% in size
Method in brief: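 GH3.TRE-Luc rat pituitary cells (two TREs driving luciferase) were dosed with compound, then stimulated with 1 nM T3 (final) for 23.5 h at 37 C. ONE-Glo luminescence was the read-out, with CellTiter-Fluor fluorescence as the cytotoxicity counter-screen.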

[9] = target: Estrogen receptor (Homo sapiens) (UniProt P03372); test: qHTS assay to identify small molecule agonists of the estrogen receptor alpha (ER-alpha) signaling pathway (AID 743075; calls by dose curve;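 also: HEK293 GripTite cells with ER-alpha and UAS-driven beta-lactamase reporter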; also: potency is read from the fitted curve at half-maximal effect)
Sequence of Estrogen receptor (Homo sapiens) (P03372 whole entry, looked up): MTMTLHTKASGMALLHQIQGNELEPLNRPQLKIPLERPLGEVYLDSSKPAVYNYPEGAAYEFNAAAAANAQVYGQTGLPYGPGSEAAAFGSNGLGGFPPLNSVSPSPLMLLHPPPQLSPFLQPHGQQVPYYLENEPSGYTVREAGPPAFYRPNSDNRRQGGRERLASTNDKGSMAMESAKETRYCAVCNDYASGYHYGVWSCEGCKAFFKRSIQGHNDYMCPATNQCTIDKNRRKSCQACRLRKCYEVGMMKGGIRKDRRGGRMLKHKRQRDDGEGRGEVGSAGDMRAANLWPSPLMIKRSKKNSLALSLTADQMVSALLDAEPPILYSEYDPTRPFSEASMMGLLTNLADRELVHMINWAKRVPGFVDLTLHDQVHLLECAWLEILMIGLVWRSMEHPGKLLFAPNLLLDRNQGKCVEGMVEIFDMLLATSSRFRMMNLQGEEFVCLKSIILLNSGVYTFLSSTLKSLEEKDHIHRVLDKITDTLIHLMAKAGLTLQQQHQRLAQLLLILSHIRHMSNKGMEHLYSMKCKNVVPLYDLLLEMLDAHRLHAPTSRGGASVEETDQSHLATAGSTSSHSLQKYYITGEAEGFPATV

[10] = target: Estrogen receptor (Homo sapiens) (UniProt P03372); test: qHTS assay to identify small molecule agonists of the estrogen receptor alpha (ER-alpha) signaling pathway using the BG1 cell line (AID 743079); also: nearly all actives have a fitted effect of over 20% in size; also: potency is read from the fitted curve at half-maximal effect
[11] = qHTS assay to identify small molecule antagonists of the estrogen receptor alpha (ER-alpha) signaling pathway using the BG1 cell line (AID 743080; calls by dose curve;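 also: BG1 cells stimulated with 17beta-estradiol alongside compound; series mostly up to about 70 µM; nearly all actives have a fitted effect of over 25% in size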)
Method in brief: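 Readout is ONE-Glo luminescence, taken 30 min at room temperature after reagent addition, preceded by a CellTiter-Fluor viability read; BG1-Luc-4E2 cells had received compound and 17beta-estradiol for 21.5 h at 37 C.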

[12] = target: Aryl hydrocarbon receptor (Homo sapiens) (UniProt P35869); test: qHTS assay to identify small molecule that activate the aryl hydrocarbon receptor (AhR) signaling pathway (AID 743085);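 also: HG2L7.5c1 human HepG2 liver cells with stably integrated DRE-driven firefly reporter; series mostly up to about 70 µM; nearly all actives have a fitted effect of over 15% in size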
Sequence of Aryl hydrocarbon receptor (Homo sapiens) (P35869 whole entry, looked up): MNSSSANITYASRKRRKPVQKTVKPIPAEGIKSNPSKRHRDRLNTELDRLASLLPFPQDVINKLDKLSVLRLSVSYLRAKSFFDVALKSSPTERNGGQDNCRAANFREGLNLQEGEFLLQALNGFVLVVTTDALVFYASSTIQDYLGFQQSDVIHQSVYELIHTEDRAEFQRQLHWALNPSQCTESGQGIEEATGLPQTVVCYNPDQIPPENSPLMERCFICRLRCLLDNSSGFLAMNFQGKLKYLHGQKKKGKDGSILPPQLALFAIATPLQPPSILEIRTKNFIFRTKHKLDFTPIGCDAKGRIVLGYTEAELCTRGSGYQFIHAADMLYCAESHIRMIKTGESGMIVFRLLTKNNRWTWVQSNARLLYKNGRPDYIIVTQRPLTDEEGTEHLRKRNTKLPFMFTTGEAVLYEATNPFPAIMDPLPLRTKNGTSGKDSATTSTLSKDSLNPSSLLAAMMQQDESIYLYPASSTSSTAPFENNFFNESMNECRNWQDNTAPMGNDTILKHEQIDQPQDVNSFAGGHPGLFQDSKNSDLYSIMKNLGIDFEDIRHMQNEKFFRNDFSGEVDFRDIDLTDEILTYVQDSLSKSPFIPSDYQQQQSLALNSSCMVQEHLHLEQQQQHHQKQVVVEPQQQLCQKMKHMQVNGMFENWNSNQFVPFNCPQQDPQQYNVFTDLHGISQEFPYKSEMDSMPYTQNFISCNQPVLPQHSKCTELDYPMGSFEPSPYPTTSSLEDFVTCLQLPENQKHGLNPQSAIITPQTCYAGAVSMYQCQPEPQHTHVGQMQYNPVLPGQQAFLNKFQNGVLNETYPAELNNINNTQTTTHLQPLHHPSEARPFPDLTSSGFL
Method in brief: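 HepG2 cells stably carrying a 20-DRE firefly luciferase reporter (HG2L7.5c1) treated with compound for 24 hr at 37C. Luciferase read by ONE-Glo luminescence, with CellTiter-Fluor viability read first.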

[13] = target: Peroxisome proliferator-activated receptor gamma (Homo sapiens) (UniProt P37231); test: qHTS assay to identify small molecule agonists of the peroxisome proliferator-activated receptor gamma (PPARg) signaling pathway (AID 743094; active = well fitted activation curve with a large enough effect in the signal ratio in the repeat runs, not every such curve was filed as active; inconclusive = weak or mixed curves, or effect the other way; inactive = no such curve, though single readings can be large or run the other way; the % refers to the signal ratio)
Sequence of Peroxisome proliferator-activated receptor gamma (Homo sapiens) (P37231 whole entry, looked up): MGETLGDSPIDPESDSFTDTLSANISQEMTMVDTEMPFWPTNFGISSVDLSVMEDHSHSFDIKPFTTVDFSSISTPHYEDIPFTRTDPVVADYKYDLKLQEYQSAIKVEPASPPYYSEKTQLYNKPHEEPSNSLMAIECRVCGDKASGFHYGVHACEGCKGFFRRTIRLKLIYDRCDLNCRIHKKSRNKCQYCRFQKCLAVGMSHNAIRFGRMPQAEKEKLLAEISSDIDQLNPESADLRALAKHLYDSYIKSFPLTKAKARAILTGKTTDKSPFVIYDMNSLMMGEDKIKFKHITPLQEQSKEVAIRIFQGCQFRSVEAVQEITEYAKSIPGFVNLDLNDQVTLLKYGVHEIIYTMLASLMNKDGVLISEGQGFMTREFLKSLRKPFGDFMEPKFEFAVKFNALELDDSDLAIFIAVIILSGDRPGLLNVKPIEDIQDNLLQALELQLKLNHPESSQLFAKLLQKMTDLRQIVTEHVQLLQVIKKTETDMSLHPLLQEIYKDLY
Method in brief: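 GeneBLAzer PPARg UAS-bla HEK293H cells carrying a stably integrated beta-lactamase reporter were pre-incubated 5 h at 37C, then exposed to compounds in DMSO for 17 h at 37C; LiveBLAzer B/G FRET substrate was added for 1 h at room temperature and fluorescence read.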

[14] = target: Nuclear receptor subfamily 1 group I member 2 (Homo sapiens) (UniProt O75469); test: Human pregnane X receptor (PXR) activation by small molecules, qHTS assay (AID 1346985); also: nearly all actives have a fitted effect of over 40% in size
Method in brief: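 DPX-2 cells (HepG2 co-transfected with a PXR response element and a CYP3A4-promoter luciferase construct) were seeded at 2,000 per well, rested 5 hr at 37C, then exposed to DMSO-dissolved compounds for 24 hr. Activation was read as luciferase luminescence.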

[15] = qHTS assay to test for compound auto fluorescence at 535 nm (green) in HepG2 cells (AID 720675)
[16] = qHTS assay to test for compound auto fluorescence at 590 nm (red) in HEK293 cell free culture (AID 720683)
Method in brief: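 Cell-free wells of DMEM with 10% FBS received compound, and intrinsic fluorescence was read at excitation/emission 540/590 nm. Values expressed as equivalence to Rose Bengal sodium.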

[17] = qHTS assay to test for compound auto fluorescence at 535 nm (green) in HepG2 cell free culture (AID 720686)
[18] = qHTS assay to test for compound auto fluorescence at 460 nm (blue) in HepG2 cells (AID 720687)
Method in brief: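 HepG2 cells in MEM with 10% FBS, attached overnight at 37 C, were exposed to compound or DMSO for 1 hr at 37 C, 5% CO2. Blue fluorescence was read at 405/460 nm, with triamterene as reference fluorophore.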

[19] = qHTS assay for identifying genotoxic compounds that show differential cytotoxicity against isogenic chicken DT40 cell lines with known DNA damage response pathways - Rad54/Ku70 mutant cell line (AID 743015); also: nearly all actives have a fitted effect of over 60% in size
[20] = qHTS assay to identify small molecule antagonists of the androgen receptor (AR) signaling pathway - cell viability counter screen (AID 743033; also: nearly all actives have a fitted effect of over 45% in size)

Compound | Potency [1] | Potency [2] | outcome [3] | Potency [4] | Potency [5] | Potency [6] | Potency [7] | Potency [8] | Potency [9] | Potency [10] | Potency [11] | Potency [12] | Potency [13] | Potency [14] | Potency [15] | outcome [16] | Potency [17] | Potency [18] | Potency [19] | Potency [20]
CC(=O)O[C@H]1CC[C@H]2[C@@H]3CCC4=CC(=O)CCC4=C3C=C[C@]12C | inactive | inactive | inactive | inactive | inactive | 23.7 µM (active) | inactive | inactive | 2.68 µM [inconclusive] (active) | 0.531 µM (active) | inactive | inactive | inactive | inactive | – | – | – | – | – | –
O=S(=O)(O)c1cc(O)ccc1O | inactive | inactive | inactive | inactive | inactive | inactive | – | inactive | – | – | – | – | – | – | inactive | inactive | inactive | inactive | inactive | inactive
COc1ccc(OC)c([C@@H](O)[C@H](C)N)c1 | inactive | inactive | inactive | inactive | inactive | inactive | inactive | inactive | inactive | inactive | inactive | inactive | inactive | inactive | inactive | – | inactive | inactive | inactive | inactive
CC(=O)OO | inactive | inactive | inactive | inactive | – | inactive | inactive | inactive | inactive | inactive | inactive | inactive | inactive | inactive | – | inactive | inactive | inactive | inactive | –
CC1(C)S[C@@H]2[C@H](N)C(=O)N2[C@H]1C(=O)O | inactive | inactive | – | inactive | inactive | inactive | inactive | inactive | inactive | inactive | inactive | – | – | inactive | inactive | inactive | – | inactive | inactive | inactive
C=CCN(C1=NCCN1)c1c(Cl)cccc1Cl | inactive | inactive | – | inactive | inactive | inactive | inactive | inactive | inactive | 11.9 µM (active) | inactive | inactive | inactive | inactive | inactive | inactive | inactive | inactive | inactive | inactive
C[C@]12C=CC(=O)C=C1CC[C@@H]1[C@@H]2CC[C@]2(C)OC(=O)CC[C@@H]12 | inactive | – | – | inactive | – | inactive | – | inactive | 21.3 µM [inconclusive] (active) | 5.31 µM (active) | inactive | inactive | – | inactive | – | inactive | inactive | inactive | inactive | inactive
C[C@]12CCC(=O)C=C1C=C[C@@H]1[C@@H]2CC[C@@]2(C)[C@H]1CC[C@@]2(O)CCC(=O)O | inactive | inactive | inactive | inactive | inactive | – | inactive | – | – | – | – | inactive | inactive | inactive | inactive | inactive | inactive | – | – | inactive
CC(=O)[C@H]1CC[C@H]2[C@@H]3CC[C@@H]4C[C@H](O)CC[C@]4(C)[C@H]3CC[C@]12C | – | inactive | inactive | inactive | inactive | inactive | – | – | 26.8 µM [activator] (active) | 29.8 µM (active) | – | inactive | inactive | inactive | – | inactive | inactive | inactive | inactive | inactive
C#CC(C)(O)CC (stereo not drawn) | – | – | inactive | – | inactive | inactive | – | – | inactive | inactive | inactive | – | inactive | inactive | inactive | inactive | inactive | inactive | inactive | inactive
CNC(C)C(O)c1ccc(O)cc1 (stereo not drawn) | inactive | – | inactive | inactive | – | inactive | inactive | inactive | inactive | inactive | inactive | inactive | – | inactive | inactive | inactive | inactive | inactive | inactive | –
C[N+]1(C)[C@@H]2CC[C@H]1CC(OC(=O)c1c[nH]c3ccccc13)C2 (stereo partly drawn) | inactive | inactive | inactive | inactive | inactive | – | inactive | inactive | inactive | inactive | inactive | inactive | inactive | inactive | inactive | inactive | inactive | inactive | inactive | –
N#CC1(N2CCCCC2)CCCCC1 | inactive | inactive | inactive | – | inactive | inactive | – | – | inactive | inactive | inactive | inactive | inactive | inactive | – | inactive | – | inactive | inactive | inactive
C[C@]12CC[C@H](OS(=O)(=O)O)CC1=CC[C@@H]1[C@@H]2CC[C@]2(C)C(=O)CC[C@@H]12 | – | inactive | inactive | inactive | inactive | – | inactive | – | inactive | 13.3 µM (active) | inactive | inactive | inactive | inactive | inactive | – | inactive | inactive | inactive | inactive
O=C(CS(=O)C(c1ccccc1)c1ccccc1)NO (stereo not drawn) | inactive | inactive | inactive | inactive | inactive | inactive | inactive | inactive | inactive | inactive | inactive | inactive | inactive | inactive | inactive | inactive | inactive | inactive | inactive | –
